Source: PubChem BioAssay (Tox21)
Results filed as inconclusive are left out. Where a call stands in place of a potency, no number is given. Calls of active or inactive are those of the source. Unless noted, the call rests on the fitted dose curve.

Assay: qHTS assay for small molecule agonists of the p53 signaling pathway (AID 651631); further: nearly all actives have a fitted effect of over 15% in size
Conditions: HCT-116 p53RE-bla reporter, beta-lactamase FRET ratio, 16 h; series mostly up to 73.3 µM
How it was run: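 Testing took place in human colorectal HCT-116 cells with stable p53RE-driven beta-lactamase. After 16 h of compound exposure at 37 °C, a FRET substrate was added and fluorescence recorded 2 h later.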
For `CCC(=O)OC(C)c1ccccc1` (centres undefined), the outcome was “inactive”. With `CCCc1cc(C(N)=S)ccn1` the outcome was “inactive”. For `CC/C=C\CC/C=C/C(OCC)OCC`, the outcome was “inactive”. For `CCN1CCC[C@H]1CNC(=O)c1c(O)c(Cl)cc(Cl)c1OC`, the outcome was “inactive”. With `OC(CCN1CCCCC1)(c1ccccc1)C1CC2C=CC1C2` (centres undefined) the outcome was “inactive”. For `CCCN1CCCC[C@H]1C(=O)Nc1c(C)cccc1C`, the outcome was “inactive”. For `Nc1cc(=O)[nH]c(N)n1`, the outcome was “inactive”. For `CC(C)CNCC(C)C`, the outcome was “inactive”. In the case of `O=C1CCCCCCCCCCCN1`, the outcome is reported as “inactive”. In the case of `COc1ccc2c(c1)c(CC(=O)OCC(=O)O)c(C)n2C(=O)c1ccc(Cl)cc1`, the outcome is reported as “inactive”. With `COC(=O)c1c(Cl)c(Cl)c(C(=O)OC)c(Cl)c1Cl` the outcome was “inactive”. In the case of `N=C(N)c1ccc(OCCCOc2ccc(C(=N)N)cc2)cc1`, the outcome is reported as “inactive”. For `CCCCCCCCCCCCCC=O`, the activation was -3.36% [at 8.3 µM] (inactive). With `N[C@H](C(=O)O)c1ccc(O)cc1` the outcome was “inactive”.

Assay: qHTS assay for small molecules that induce genotoxicity in human embryonic kidney cells expressing luciferase-tagged ATAD5 (AID 651632; active means well fitted activation curve with a large enough effect in the repeat runs; further: nearly all actives have a fitted effect of over 15% in size)
Conditions: HEK293T ATAD5-luciferase induction, 16 h; series mostly up to 83.3 µM
How it was run: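 HEK293T cells carrying luciferase-tagged ATAD5 were given compound or DMSO vehicle and incubated 16 hr at 37C, 5% CO2. Luciferase activity was read after 30 min at room temperature with Amplite; a rise signals genotoxic stress.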
With `COc1nc(N)nc2c1ncn2[C@@H]1O[C@H](CO)[C@@H](O)[C@@H]1O` the Potency was “inactive”. With `CC(C)(C)NCCNC(C)(C)C` the Potency was “inactive”. With `CCSC(=O)N(CC(C)C)CC(C)C` the Potency was “inactive”. In the case of `CC1(C)CO[C@@H](CC(=O)O)CN1`, the Potency is reported as “inactive”. For `COCCc1ccc(OCC(O)CNC(C)C)cc1` (centres undefined), the Potency was “inactive”. For `O=C1NC(=O)[C@@]2(CCOc3ccc(F)cc32)N1`, the Potency was “inactive”. With `N[C@H]1CN(c2c(F)cc3c(=O)c(C(=O)O)cn(C4C[C@H]4F)c3c2Cl)CC12CC2` (some centres undefined) the Potency was “inactive”. For `CCCCCCCCCCCCN(CCCCCCCCCCCC)CCCCCCCCCCCC`, the Potency was “inactive”. In the case of `CC(C[N+](C)(C)C)OC(N)=O` (centres undefined), the Potency is reported as “inactive”. For `O=C(O)CCCc1ccccc1`, the Potency was “inactive”. For `N#Cc1ccc(C2CCCc3cncn32)cc1` (centres undefined), the Potency was “inactive”. For `CCOC(C)(C)C`, the Potency was “inactive”. For `c1ccc(CC2=NCCN2)cc1`, the Potency was “inactive”. For `O=C(O)c1ccccc1OP(=O)(O)O`, the Potency was “inactive”. In the case of `C=CCS(=O)(=O)O`, the Potency is reported as “inactive”. In the case of `O=C(O)CCCl`, the Potency is reported as “inactive”. With `COC(=O)[C@@H](N)Cc1ccc(O)c(O)c1` the Potency was “inactive”. With `NS(=O)(=O)c1cc(C(=O)O)cc(N2CCCC2)c1Oc1ccccc1` the Potency was “inactive”. In the case of `CCOC(=O)c1cccc(N)c1`, the Potency is reported as “inactive”. In the case of `CN(C(=O)c1c(O)c2ccccc2n(C)c1=O)c1ccccc1`, the Potency is reported as “inactive”. In the case of `CC(=O)c1ccccc1O`, the Potency is reported as “inactive”. With `CO[Si](CCCOCC1CO1)(OC)OC` (centres undefined) the Potency was “inactive”. With `CCCN(CCC)CCc1cccc2c1CC(=O)N2` the Potency was “inactive”. For `NC(=O)COCCN1CCN(C(c2ccccc2)c2ccc(Cl)cc2)CC1` (centres undefined), the Potency was “inactive”. In the case of `NC(=O)Nc1ccccc1`, the Potency is reported as “inactive”. In the case of `COc1c(N2C[C@@H]3CCCN[C@@H]3C2)c(F)cc2c(=O)c(C(=O)O)cn(C3CC3)c12`, the Potency is reported as “inactive”. With `CCC(=O)OC(C)c1ccccc1` (centres undefined) the Potency was “inactive”. For `CCCc1cc(C(N)=S)ccn1`, the Potency was “inactive”. With `CC/C=C\CC/C=C/C(OCC)OCC` the Potency was “inactive”. For `CCN1CCC[C@H]1CNC(=O)c1c(O)c(Cl)cc(Cl)c1OC`, the Potency was “inactive”. With `OC(CCN1CCCCC1)(c1ccccc1)C1CC2C=CC1C2` (centres undefined) the Potency was “inactive”. In the case of `CCCN1CCCC[C@H]1C(=O)Nc1c(C)cccc1C`, the Potency is reported as “inactive”. For `Nc1cc(=O)[nH]c(N)n1`, the Potency was “inactive”. For `CC(C)CNCC(C)C`, the Potency was “inactive”. With `O=C1CCCCCCCCCCCN1` the Potency was “inactive”. With `COc1ccc2c(c1)c(CC(=O)OCC(=O)O)c(C)n2C(=O)c1ccc(Cl)cc1` the Potency was “inactive”. For `COC(=O)c1c(Cl)c(Cl)c(C(=O)OC)c(Cl)c1Cl`, the Potency was “inactive”. In the case of `N=C(N)c1ccc(OCCCOc2ccc(C(=N)N)cc2)cc1`, the Potency is reported as “inactive”. In the case of `CCCCCCCCCCCCCC=O`, the activation is reported as 2.51% [at 8.08 µM] (inactive). With `N[C@H](C(=O)O)c1ccc(O)cc1` the Potency was “inactive”.

Assay: qHTS assay for small molecule agonists of the p53 signaling pathway - cell viability (AID 651633); further: nearly all actives have a fitted effect of over 30% in size
Conditions: p53RE-bla HCT-116 viability, ATP luminescence, 16 h; series mostly up to 83.3 µM
How it was run: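 Viability counter-read: CellTiter-Glo luminescence (30 min, room temperature) in the same p53RE-bla plates. These plates had been exposed to compounds for 16 h at 37 C.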
For `COc1nc(N)nc2c1ncn2[C@@H]1O[C@H](CO)[C@@H](O)[C@@H]1O`, the outcome was “inactive”. With `CC(C)(C)NCCNC(C)(C)C` the outcome was “inactive”. For `CCSC(=O)N(CC(C)C)CC(C)C`, the outcome was “inactive”. With `CC1(C)CO[C@@H](CC(=O)O)CN1` the outcome was “inactive”. With `COCCc1ccc(OCC(O)CNC(C)C)cc1` (centres undefined) the outcome was “inactive”. In the case of `O=C1NC(=O)[C@@]2(CCOc3ccc(F)cc32)N1`, the outcome is reported as “inactive”. With `N[C@H]1CN(c2c(F)cc3c(=O)c(C(=O)O)cn(C4C[C@H]4F)c3c2Cl)CC12CC2` (some centres undefined) the outcome was “inactive”. With `CCCCCCCCCCCCN(CCCCCCCCCCCC)CCCCCCCCCCCC` the outcome was “inactive”. In the case of `CC(C[N+](C)(C)C)OC(N)=O` (centres undefined), the outcome is reported as “inactive”. With `O=C(O)CCCc1ccccc1` the outcome was “inactive”. For `N#Cc1ccc(C2CCCc3cncn32)cc1` (centres undefined), the outcome was “inactive”. For `CCOC(C)(C)C`, the outcome was “inactive”. In the case of `c1ccc(CC2=NCCN2)cc1`, the outcome is reported as “inactive”. For `O=C(O)c1ccccc1OP(=O)(O)O`, the outcome was “inactive”. With `C=CCS(=O)(=O)O` the outcome was “inactive”. With `O=C(O)CCCl` the outcome was “inactive”. In the case of `COC(=O)[C@@H](N)Cc1ccc(O)c(O)c1`, the outcome is reported as “inactive”. With `NS(=O)(=O)c1cc(C(=O)O)cc(N2CCCC2)c1Oc1ccccc1` the outcome was “inactive”. With `CCOC(=O)c1cccc(N)c1` the outcome was “inactive”. With `CN(C(=O)c1c(O)c2ccccc2n(C)c1=O)c1ccccc1` the outcome was “inactive”. With `CC(=O)c1ccccc1O` the outcome was “inactive”. In the case of `CO[Si](CCCOCC1CO1)(OC)OC` (centres undefined), the outcome is reported as “inactive”. In the case of `CCCN(CCC)CCc1cccc2c1CC(=O)N2`, the outcome is reported as “inactive”. For `NC(=O)COCCN1CCN(C(c2ccccc2)c2ccc(Cl)cc2)CC1` (centres undefined), the outcome was “inactive”. With `NC(=O)Nc1ccccc1` the outcome was “inactive”. In the case of `COc1c(N2C[C@@H]3CCCN[C@@H]3C2)c(F)cc2c(=O)c(C(=O)O)cn(C3CC3)c12`, the outcome is reported as “inactive”. With `CCC(=O)OC(C)c1ccccc1` (centres undefined) the outcome was “inactive”. In the case of `CCCc1cc(C(N)=S)ccn1`, the outcome is reported as “inactive”. With `CC/C=C\CC/C=C/C(OCC)OCC` the outcome was “inactive”. For `CCN1CCC[C@H]1CNC(=O)c1c(O)c(Cl)cc(Cl)c1OC`, the outcome was “inactive”. In the case of `OC(CCN1CCCCC1)(c1ccccc1)C1CC2C=CC1C2` (centres undefined), the outcome is reported as “inactive”. In the case of `CCCN1CCCC[C@H]1C(=O)Nc1c(C)cccc1C`, the outcome is reported as “inactive”. With `Nc1cc(=O)[nH]c(N)n1` the outcome was “inactive”. With `CC(C)CNCC(C)C` the outcome was “inactive”. With `O=C1CCCCCCCCCCCN1` the outcome was “inactive”. In the case of `COc1ccc2c(c1)c(CC(=O)OCC(=O)O)c(C)n2C(=O)c1ccc(Cl)cc1`, the outcome is reported as “inactive”. With `COC(=O)c1c(Cl)c(Cl)c(C(=O)OC)c(Cl)c1Cl` the outcome was “inactive”. With `N=C(N)c1ccc(OCCCOc2ccc(C(=N)N)cc2)cc1` the outcome was “inactive”. With `CCCCCCCCCCCCCC=O` the activity change, negative = cytotoxicity was 18.4% [at 8.08 µM] (inactive). With `N[C@H](C(=O)O)c1ccc(O)cc1` the outcome was “inactive”.
